LASV entry inh – inhibitors of Lassa virus binding or entry into cells; Lassa virus pseudotyped entry inhibition, cell-based qHTS; Potency, µM (highest dose often 49.2 µM), usual class: inhibitors; 18,000 tested, 4.1% active
MARV entry inh – Marburg virus entry inhibition; 18,000 tested, 6.5% active; Marburg virus pseudotype entry/binding inhibition, cell-based; Potency, µM (highest dose often 49.2 µM), hits mostly inhibitors
Large screens that a line does not name were inactive; ! = a repeat was not active. Rows were chosen to be rich in hits. Some 8.6% of all compounds tested hit in one or more screens of this group. The call rests on the fitted dose curve; tested in HEK293 cells.

O=c1[nH]cnc2c1ncn2[C@@H]1O[C@H](CO)[C@@H](O)[C@H]1O	none
C[CH2][Hg][S]c1ccccc1C(=O)O	LASV entry inh 1.1µM, MARV entry inh inconclusive
CS(=O)(=O)Nc1ccc(N=Cc2c(O)[nH]c3ccccc23)cc1	none
CC(=O)OC[C@H]1O[C@H](C#Cc2ccc(C(C)(C)C)cc2)C=C[C@H]1OC(C)=O	MARV entry inh inconclusive
CCCCCC(=O)N1C[C@H](O)[C@@H](n2cc(C3CC3)nn2)C[C@H]1c1ccc(Cl)cc1	none
CC(C)(O)C#Cc1ccc(C(=O)NCCN2Cc3ccccc3OC(c3ccccc3F)C2)o1 (centres undefined)	none
COCCNc1nc(-c2ccc(N(C)C)cc2)nc2ccccc12	MARV entry inh inconclusive
CC(CCC(=O)OC[C@H]1O[C@H](C#Cc2ccccc2)C=C[C@H]1Oc1ccc(C)cc1)=NO[C@@H](C)c1cn([C@H](CO)Cc2ccccc2)nn1	none (no result: LASV entry inh)
CC1=C[C@@H](C)OC2(C1)C(=O)N(CC1CC1)c1cccc(Br)c12 (some centres undefined)	none
CN1CC[C@@]2(c3cccc(O)c3)Cc3nc4ccccc4cc3C[C@H]2C1	MARV entry inh 18µM
CC(=O)Oc1ccc(C2(c3ccc(OC(C)=O)cc3)Oc3ccccc3NC2=O)cc1	LASV entry inh 10µM
Oc1ccc(Cl)cc1CN1CCOc2c(O)cc(-c3nc4ccccc4s3)cc2C1	LASV entry inh 1.6µM
CC(C)[C@H](NC(=O)OCc1ccccc1)C(=O)N[C@H](C=O)Cc1ccccc1	MARV entry inh inconclusive
CC1(C)C(=O)C=C[C@@]2(C)C1=C(O)C(=O)[C@@]1(C)C2CC[C@@]2(C)C(c3ccoc3)C[C@H]3O[C@@]321 (some centres undefined)	LASV entry inh 11µM, MARV entry inh 5µM
C[C@@]12CC[C@H](O)C[C@@H]1CC[C@H]1[C@H]2CC[C@@]2(C)[C@@H](C3=CC(=O)OC3)CC[C@]12O	LASV entry inh 0.89µM, MARV entry inh 1µM
C[C@H](NCCC(c1ccccc1)c1ccccc1)c1ccccc1	LASV entry inh inconclusive, MARV entry inh 10µM
CN1CCN(C2=Nc3cc(Cl)ccc3Nc3ccccc32)CC1	LASV entry inh 8.9µM!, MARV entry inh 10µM
O=C(OCc1cn([C@H]2C[C@H](c3ccc(Cl)cc3)N(C(=O)c3cccs3)C[C@H]2O)nn1)c1ccccc1	none (no result: LASV entry inh)
Oc1cc(-c2nc3ccccc3s2)cc2c1OCCN(Cc1cccn1-c1nccs1)C2	none
C=C(C)[C@]12C[C@@H](C)[C@@]34OC(Cc5ccccc5)(O[C@@H]1[C@@H]3C=C(COC(=O)Cc1cc(OC)c(O)cc1I)C[C@]1(O)C(=O)C(C)=C[C@@H]41)O2	LASV entry inh 20µM, MARV entry inh 14µM
COc1cc(=O)n2c(c1C(=O)N(C)Cc1cscn1)CCN(Cc1c(C)[nH]c3ccccc13)CC2	none
Cc1nnc(-c2ccc(C)c(-c3ccc(C(=O)Nc4cccc(C#N)c4)cc3)c2)o1	none (no result: LASV entry inh)
COc1ccc2c(c1)OC(C)CN(CCNC(=O)c1cccc(N3CCNC3=O)c1)C2 (centres undefined)	none
C[C@@H](CN(C)C)CN1c2ccccc2Sc2ccccc21	LASV entry inh inconclusive, MARV entry inh 11µM
CC(=O)N[C@@H](C=O)[C@H](O)[C@H](O)[C@@H](O)CO	none
CC(C)NCC(O)COc1cccc2ccccc12 (centres undefined)	LASV entry inh inconclusive, MARV entry inh 20µM
C[C@@H]1CC[C@H]2C(=O)N3[C@@H](CC[C@@H](C)[C@@H]3c3ccc(-c4ccco4)cc3)C(=O)N2[C@@H]1c1ccc(-c2ccco2)cc1	none
FC(F)(F)c1cccc(C2=CCN(CCc3ccc4ccccc4c3)CC2)c1	none
Nc1ncn(C2CC(O)C(CO)O2)c(=O)n1 (centres undefined)	none
COC1C=CC23c4cc5c(cc4CN(CC2O)C3C1)OCO5 (centres undefined)	LASV entry inh 7.1µM, MARV entry inh 2.2µM
CCCCCCN1C[C@H](O)[C@@H](n2cc(C3CC3)nn2)C[C@H]1c1ccc(Cl)cc1	MARV entry inh inconclusive
CCC[CH2][Sn][CH2]C=C[C@@H]1C[C@@H](CCOCc2ccc(OC)cc2)OP(=O)(O)O1	none
C[C@@]12CC[C@H](O)C[C@@H]1CC[C@H]1[C@@H]2C[C@@H](O)[C@]2(C)[C@@H](C3=CC(=O)OC3)CC[C@]12O	LASV entry inh 3.5µM, MARV entry inh 1.4µM
Clc1ccc(C2(Cn3cncn3)OCCO2)c(Cl)c1	none
C[C@@H]1CC[C@H]2[C@@H](C)C(=O)O[C@@H]3O[C@@]4(C)CC[C@@H]1[C@]32OO4	LASV entry inh 2.24µM, MARV entry inh 1.78µM
CC(=O)[C@]1(O)CCC2C3CCC4=CC(=O)CC[C@@]4(C)C3CC[C@]21C (some centres undefined)	none
O=C(OCc1cn([C@@H]2CN(C(=O)C3CCCCC3)[C@@H](c3ccccc3)C[C@@H]2O)nn1)c1ccccc1	MARV entry inh inconclusive
COc1cccc([C@@H]2NC(=O)CC=C[C@H](C)[C@H](c3cccc(OC)c3)NC(=O)CC=C[C@H]2C)c1	none
C=C[C@]1(C)C[C@@H](OC(=O)CSC(C)(C)CNC(=O)[C@H](N)C(C)C)[C@]2(C)[C@H](C)CC[C@]3(CCC(=O)[C@H]32)[C@@H](C)[C@@H]1O	MARV entry inh 13µM
COC(=O)C1=C2C=CCCN2C(=O)NC1c1ccccc1 (centres undefined)	none
COc1cc2nc(N(C)C)c(CNC3CCOC(C)(C)C3)cc2c(OC)c1OC (centres undefined)	none
CCOc1ccc(N=C(C)Nc2ccc(OCC)cc2)cc1	MARV entry inh 11µM
O=C1[C@@H]2[C@H]3[C@H](O)[C@H](O)CC(=NOC[C@@H](O)COCc4ccco4)[C@@H]3CC[C@H]2C(=O)N1Cc1ccccc1	none
C=CCC12OC3(OC)CC1[C@H](C)[C@@H](c1ccccc1)C2[C@@]3(C)O (some centres undefined)	none
COC(=O)CC=C[C@@H](C)[C@@H](C=NO[C@H](C)CN1CCCc2nc(C)c(C)cc21)N[S+](=O)([O-])c1ccc(C)cc1	MARV entry inh inconclusive
CC(CCN1CCc2nc(-c3ccccc3)c(-c3ccccc3)cc2C1)=NOC[C@@H](O)COCc1ccco1	none
O=C1/C(=C\c2cccs2)CCC/C1=C\c1cccs1	none
COc1ccc([C@]23Cc4ccccc4[C@H](O2)C2=C(CCCC2=O)O3)cc1	none
COc1ccc(S[C@@H]2C[C@@H](C(=O)Nc3ccc4nccnc4c3)N(C3Cc4ccccc4C3)C2)cc1	LASV entry inh 3.2µM
CC(CCN1CCc2nc(-c3ccccc3)c(-c3ccccc3)cc2C1)=NOC[C@@H](O)[C@H]1O[C@@H]2OC(C)(C)O[C@H]2[C@@H]1O	none
C[C@H]1N[S+](=O)([O-])c2ccc(Br)cc2O[C@@H]1c1ccccc1	none
COCC=CC1=CC2=CC(=O)C(C)(OC(=O)c3cnc4ccccc4n3)C(=O)C2=CN1Cc1ccc(OC)cc1 (centres undefined)	none
CCC(C)C(=O)OC1C[C@@]2(C)C(c3ccoc3)OC(=O)CC23OC2(C)OC34C(OC(=O)C(C)C)[C@]3(O)C(OC(=O)C5(C)OC5C)[C@]5(C)CC3(O)[C@](C)(C5CC(=O)OC)C14O2 (some centres undefined)	MARV entry inh 14µM
COc1cccc2c1C(=O)c1c(O)c3c(c(O)c1C2=O)C[C@@](O)(C(=O)CO)C[C@@H]3O[C@H]1C[C@H](N)[C@H](O[C@@H]2CCCCO2)[C@H](C)O1	LASV entry inh 1.1µM, MARV entry inh 1.3µM
COc1ccc2[nH]c(-c3cccc(F)c3)cc(=O)c2c1	MARV entry inh inconclusive

High-throughput results: PubChem, National Center for Advancing Translational Sciences (NCATS)
